Source: the OligoGym collection

target: NOTCH4; experiment: pooled miR-30 sensor sort-seq; sequence = guide strand; details: shRNA
Further: reference of the scale not given here.

Point of comparison: TTGGTGAGCGACGTCCGCCGGC, sensor-assay potency score (higher = more potent) -0.551. Against it:
- TTGGGACTGACAAGCATCGAGT — lower, -0.743
- TTTCTGGTCCTTACATATCTGC — lower, -1.07
- TTGGCTGAACAGAAGTCCCGAA — higher, -0.0674

target: NOX3; experiment: as above; details: shRNA

Point of comparison: TAAAATTCAGGCACAGTGCGGA, sensor-assay potency score (higher = more potent) -0.0572. Against it:
- TAATTATTCTTTCACATGCATA — lower, -1.3
- TAGCGGTCTCTACAGAAGGTGA — lower, -1.67
- TTGCATTAACAGCTATCCCATA — lower, -1.07
- TTGAACCCAAAATAACTCGTGT — lower, -0.176
- TAGAAATGAACACCTCTGGGGT — lower, -0.411
- TAATAGAAATGAACACCTCTGG — lower, -0.368
- TTGAGGTAGCTCTCGTTAGGGG — lower, -0.746
- TACCAGAACAACTCATAGGAGG — lower, -0.91
- TAAAGCTATGTGAAGAGCCTGA — higher, 0.784
- TAGATTTCAGAAGAGCAGCGAA — lower, -0.277

target: NOXA1; experiment: as above; details: shRNA

Point of comparison: TCTGCAGCGACTCCTCCTCGGG, sensor-assay potency score (higher = more potent) -1.51. Against it:
- TGGTAGGCAGTCGACGTGCAGC — lower, -1.86
- TCACACAGGACGTCCACCGTGT — higher, 0.181
- TCTGTCTCTGCATCGAGGGGGC — higher, -0.532
- TTGGTCCAGGGCTGAGTCCAGG — lower, -1.7
- TTGGGGAAGATGCCGATGCGGC — higher, -1.12
- TGGCATCATGGTTCGCTCCTGG — higher, -0.558
- TAACTGAGTTGCCCAAGCTGGG — higher, -1.24
- ACATTGTGTAGCACCTCCCAGG — higher, -1.3
- TTAGGGACCTGGCATCATGGTT — higher, -1.05
- TTGTGTAGCACCTCCCAGGCTT — higher, -0.348
- TCCTGGTAGGCAGTCGACGTGC — lower, -1.54

target: NPBWR1; experiment: as above; details: shRNA

Point of comparison: AACTGGTACAGCCACCGCCAGC, sensor-assay potency score (higher = more potent) -1.89. Against it:
- TTGGAGCAGCTCAGCGCCGGGT — higher, -1.46
- TTGATGGGCAGCACCAGCGTGA — higher, -0.969
- TGTACTGGTCGATAGCCACGAT — higher, -0.544
- TTGGTGACGGTCTTCATGCGGG — higher, -0.52
- TCACCGCGTAGACAACTGGTAC — higher, -1.33
- TCGATAGCCACGATGAGCTTGC — higher, 0.0042
- TAGAGGACACAGATGGTGGACA — higher, -0.757
- TTGTACTGGTCGATAGCCACGA — higher, -0.0597
- TAGAGGAAGGGGTTGAGGCAGC — higher, 0.0364
- TGATGAAGTAGGAGATAGCGAT — higher, -0.908
- TGTTGTACTGGTCGATAGCCAC — higher, -0.835
